The target of one experiment is Furin (Homo sapiens) (UniProt P09958). In words: Furin counterscreen qHTS for Zika virus inhibitors (AID 1347149). Also: nearly all actives have a fitted effect of over 70% in size. Also: potency is read from the fitted curve at half-maximal effect. The essentials: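 Fluorogenic cleavage of BOC-RVRR-AMC (2 microM final, Km ~15 µM) was monitored (ex 340, em 450 nm) at 37C after 15 min RT preincubation of 5 nM furin with compounds in HEPES pH 7.0 buffer with CaCl2 and Triton X-100. Percent inhibition was fitted to a 4-parameter Hill curve.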
Sequence of Furin (Homo sapiens) (P09958 whole entry, looked up): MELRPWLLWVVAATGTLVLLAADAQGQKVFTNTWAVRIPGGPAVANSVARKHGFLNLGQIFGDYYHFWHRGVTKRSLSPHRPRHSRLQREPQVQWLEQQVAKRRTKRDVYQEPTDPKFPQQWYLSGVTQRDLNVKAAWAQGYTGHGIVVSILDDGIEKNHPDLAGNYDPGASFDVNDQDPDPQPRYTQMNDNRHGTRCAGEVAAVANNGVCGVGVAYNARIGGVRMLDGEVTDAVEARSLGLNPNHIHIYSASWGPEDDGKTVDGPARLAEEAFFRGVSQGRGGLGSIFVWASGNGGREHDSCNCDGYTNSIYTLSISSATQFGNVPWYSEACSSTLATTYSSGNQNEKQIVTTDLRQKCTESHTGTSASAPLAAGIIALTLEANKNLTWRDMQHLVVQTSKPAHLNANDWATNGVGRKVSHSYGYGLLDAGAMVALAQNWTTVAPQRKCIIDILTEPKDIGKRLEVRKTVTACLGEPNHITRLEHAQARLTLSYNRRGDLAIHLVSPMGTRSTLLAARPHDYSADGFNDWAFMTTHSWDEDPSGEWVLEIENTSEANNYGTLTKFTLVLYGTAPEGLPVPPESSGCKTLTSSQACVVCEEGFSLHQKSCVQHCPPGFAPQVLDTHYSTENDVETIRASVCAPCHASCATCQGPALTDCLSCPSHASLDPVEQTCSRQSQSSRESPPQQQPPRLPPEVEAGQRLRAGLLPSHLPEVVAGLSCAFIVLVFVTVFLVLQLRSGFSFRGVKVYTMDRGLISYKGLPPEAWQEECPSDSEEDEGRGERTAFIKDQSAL

The nature of experiment [1]: Confirmatory screen GU Rhodamine qHTS for Zika virus inhibitors qHTS (AID 1347157). Also: nearly all actives have a fitted effect of over 70% in size. The essentials:
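Noncovalent NS2B hydrophilic domain/NS3 protease complex (25 nM final) in 10 mM Tris-HCl pH 8.0, 0.01% Tween 20, preincubated 15 min with compounds (up to 114 microM), then 1.5 microM Rhodamine110 substrate. Fluorescence change over 15 min fitted to 4-parameter Hill.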

Experiment [2] in a line: Tertiary RLuc qRT-PCR qHTS assay for Zika virus inhibitors (AID 1347169). Also: top concentration of the series differs between compounds; nearly all actives have a fitted effect of over 55% in size. The essentials:
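Orthogonal cell-based infection assay using recombinant ZIKV-RLuc (Cambodian) in Vero cells; compound added prior to virus at MOI 1-2. Incubation lasts 48-72 hrs at 37 degrees C before live-cell Renilla substrate is added and luminescence measured.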

The subject of experiment [3] is Zika virus NS2B-NS3 protease (linked construct). Nature of the experiment: Confirmatory screen NINDS AMC qHTS for Zika virus inhibitors (AID 1347152).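 Also: AMC fluorescence gain from cleaved Bz-Nle-KRR-AMC substrate over 15 min; top concentration of the series differs between compounds; nearly all actives have a fitted effect of over 70% in size.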 In a few lines:
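In this dose-response qHTS, AMC release from 10 microM Bz-Nle-KRR-AMC by 1 nM linked protease is measured over 15 minutes (about 20% conversion) at pH 8.0. Percent inhibition is fitted to a 4-parameter Hill curve.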

In experiment [4] the test system is Zika virus NS2B-NS3 protease (unlinked complex). In words: Confirmatory screen GU AMC qHTS for Zika virus inhibitors (AID 1347153). Also: nearly all actives have a fitted effect of over 70% in size. The essentials:
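Noncovalent NS2B hydrophilic domain/NS3 protease complex (25 nM) in 10 mM Tris-HCl pH 8.0, 0.01% Tween 20 was preincubated 15 min at room temperature with compounds. Then 10 µM AMC substrate (Km 18.3 µM) was added; fluorescence was read over 15 min and fitted to a 4-parameter Hill equation.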

Experiment [5] can be described thus: ZIKV-mCherry secondary qHTS for Zika virus inhibitors (AID 1347158). Also: top concentration of the series differs between compounds. The essentials: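 Vero cells, 5,000/well, plated overnight at 37 °C, then compound added and infected with recombinant ZIKV-mCherry at MOI 1 for 48-72 h. PFA-fixed, Hoechst nuclear stain, high-content imaging; cells with mCherry intensity above 450 RFU scored infected, reported as percent infection.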

For experiment [6], the system named is Zika virus NS2B-NS3 protease (linked). Nature of the experiment: 384 well plate NINDS AMC confirmatory qHTS for Zika virus inhibitors (AID 1347163). Also: potency is read from the fitted curve at half-maximal effect; nearly all actives have a fitted effect of over 50% in size. The essentials: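 Linked protease 5/30/60 nM final; cpds up to 1 mM final, ~15 min preinc. Substrate Ac-VKTGKR-AMC 30 microM final. RT, dark, 25 min; FI ex 355/em 460; normalized to no-enzyme/no-inhibitor ctrls.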

Experiment [7] has as its system Zika virus NS2B-NS3 protease (linked construct). In words: 384 well plate NINDS Rhodamine confirmatory qHTS for Zika virus inhibitors (AID 1347164). Also: potency is read from the fitted curve at half-maximal effect; nearly all actives have a fitted effect of over 65% in size. In a few lines: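 Compounds are incubated about 15 minutes with linked protease (5, 30 or 60 nM final). Rhodamine 110-tagged Ac-LKRR substrate (10 microM final) is added and fluorescence measured after 25 minutes.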
Experiment [8] can be described thus: Confirmatory screen NINDS Rhodamine qHTS for Zika virus inhibitors (AID 1347161). Also: potency is read from the fitted curve at half-maximal effect; nearly all actives have a fitted effect of over 60% in size. The essentials:
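Each compound, titrated, sat 15 min with 25 nM linked protease before 1.5 microM Rhodamine110 substrate went in. Fluorescence gain over the next 15 min, in pH 8.0 Tris with Tween 20, gave Hill-fitted curves.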

In experiment [9] the target is Rap guanine nucleotide exchange factor 3 (Homo sapiens) (UniProt O95398). In words: Confirmatory qHTS for antagonist of cAMP-regulated guanine nucleotide exchange factor 3 (EPAC1) (AID 1645880). Also: nearly all actives have a fitted effect of over 55% in size. In a few lines: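 Nucleotide exchange uses 100 nM EPAC1, 250 nM RAP1B-BODIPY-GDP and 50 uM GDP, with compounds in a concentration-titration series. After 5 min at room temperature, fluorescence (480 nm ex/540 nm em) is read every 5 min for 30 min. Data are normalized to control ATA and DMSO.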
Sequence of Rap guanine nucleotide exchange factor 3 (Homo sapiens) (O95398 whole entry, looked up): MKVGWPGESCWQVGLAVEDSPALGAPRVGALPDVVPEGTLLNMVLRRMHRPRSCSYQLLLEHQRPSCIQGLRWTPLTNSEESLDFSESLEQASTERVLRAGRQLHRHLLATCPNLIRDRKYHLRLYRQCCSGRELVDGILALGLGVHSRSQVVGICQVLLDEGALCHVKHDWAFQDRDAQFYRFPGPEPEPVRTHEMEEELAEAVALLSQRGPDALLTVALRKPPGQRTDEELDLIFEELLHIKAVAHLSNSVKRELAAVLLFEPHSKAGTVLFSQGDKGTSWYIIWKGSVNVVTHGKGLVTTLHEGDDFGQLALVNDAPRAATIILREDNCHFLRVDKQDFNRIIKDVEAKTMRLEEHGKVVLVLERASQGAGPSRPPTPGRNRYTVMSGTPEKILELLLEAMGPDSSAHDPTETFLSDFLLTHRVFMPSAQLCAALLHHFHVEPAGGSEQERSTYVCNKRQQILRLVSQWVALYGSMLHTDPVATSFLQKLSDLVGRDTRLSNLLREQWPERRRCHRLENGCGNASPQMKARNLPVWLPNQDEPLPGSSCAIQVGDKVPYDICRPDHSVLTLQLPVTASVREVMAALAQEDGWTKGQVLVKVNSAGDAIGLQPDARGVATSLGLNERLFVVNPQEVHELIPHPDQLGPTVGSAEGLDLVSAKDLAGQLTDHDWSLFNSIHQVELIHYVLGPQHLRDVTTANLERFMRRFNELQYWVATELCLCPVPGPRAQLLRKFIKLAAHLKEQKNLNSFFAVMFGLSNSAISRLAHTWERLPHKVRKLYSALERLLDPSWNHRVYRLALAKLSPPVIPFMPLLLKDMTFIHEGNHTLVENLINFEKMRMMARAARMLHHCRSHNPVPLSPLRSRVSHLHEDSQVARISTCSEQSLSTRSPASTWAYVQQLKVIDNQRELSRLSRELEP

The target of experiment [10] is Rap guanine nucleotide exchange factor 4 (Homo sapiens) (UniProt Q8WZA2). In words: Confirmatory qHTS for agonist of cAMP-regulated guanine nucleotide exchange factor 4 (EPAC2) (AID 1645884).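 Also: nucleotide exchange releases bodipy-GDP from Rap1 and this lowers its fluorescence; nearly all actives have a fitted effect of over 65% in size.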
Sequence of Rap guanine nucleotide exchange factor 4 (Homo sapiens) (Q8WZA2 whole entry, looked up): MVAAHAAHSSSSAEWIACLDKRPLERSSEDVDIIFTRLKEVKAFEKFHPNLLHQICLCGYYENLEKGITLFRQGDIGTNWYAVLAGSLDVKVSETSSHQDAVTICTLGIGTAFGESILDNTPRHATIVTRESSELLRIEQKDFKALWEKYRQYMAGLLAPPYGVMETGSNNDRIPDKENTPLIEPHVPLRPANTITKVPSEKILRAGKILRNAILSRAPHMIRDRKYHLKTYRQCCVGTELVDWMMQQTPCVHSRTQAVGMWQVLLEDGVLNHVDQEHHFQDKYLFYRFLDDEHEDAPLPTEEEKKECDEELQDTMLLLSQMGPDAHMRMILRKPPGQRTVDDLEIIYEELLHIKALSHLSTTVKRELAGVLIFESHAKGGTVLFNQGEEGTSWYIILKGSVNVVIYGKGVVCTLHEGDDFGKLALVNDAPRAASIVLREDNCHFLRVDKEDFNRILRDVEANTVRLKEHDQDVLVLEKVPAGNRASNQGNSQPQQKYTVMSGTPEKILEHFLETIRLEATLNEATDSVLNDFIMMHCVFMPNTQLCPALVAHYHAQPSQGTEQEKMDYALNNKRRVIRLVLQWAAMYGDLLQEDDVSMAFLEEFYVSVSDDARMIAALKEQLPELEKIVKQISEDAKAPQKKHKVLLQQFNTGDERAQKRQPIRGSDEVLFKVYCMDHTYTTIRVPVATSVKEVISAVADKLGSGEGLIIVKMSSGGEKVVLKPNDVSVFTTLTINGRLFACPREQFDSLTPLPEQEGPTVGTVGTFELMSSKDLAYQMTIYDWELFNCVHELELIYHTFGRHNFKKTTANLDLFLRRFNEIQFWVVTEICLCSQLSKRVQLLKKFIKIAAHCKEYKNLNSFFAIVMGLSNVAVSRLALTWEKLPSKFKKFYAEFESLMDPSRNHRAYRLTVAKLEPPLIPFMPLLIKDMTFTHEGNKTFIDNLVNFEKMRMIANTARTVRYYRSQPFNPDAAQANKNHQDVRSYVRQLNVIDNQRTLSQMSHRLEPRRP
Experiment [11] shares this target. In words: Confirmatory qHTS for antagonist of cAMP-regulated guanine nucleotide exchange factor 4 (EPAC2) (AID 1645885). Also: potency is read from the fitted curve at half-maximal effect; nearly all actives have a fitted effect of over 25% in size.
For experiment [12], the target named is Rap guanine nucleotide exchange factor 3 (Homo sapiens) (UniProt O95398). Nature of the experiment: Counterscreen qHTS for antagonist of cAMP-regulated guanine nucleotide exchange factor 3 (EPAC1) (AID 1645888).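 Also: fluorescence loss as bound BODIPY-GDP is released from Rap1B.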 In a few lines:
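Rap1B–BODIPY-GDP (250 nM) with 50 uM GDP; compounds pin-transferred to 9.74 nM–152 uM final (activator) or from 7.32 nM upwards (inhibitor). Fluorescence Ex/Em 480/540 nm read at 5 and 30 min, then after adding cAMP or buffer, at room temperature.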

Inconclusive results are not listed. Unmarked numbers belong to inactive results. Active and inactive are the calls of the source. Calls follow the shape of the dose curve; as a rule, active = well fitted curve in the direction sought with a large enough effect; inconclusive = small, poorly fitted or top-dose-only effect, or another doubt; inactive = no such curve, though single readings can be large; an effect the other way counts as inactive or inconclusive.

With `O=c1oc2ccc3ccccc3c2cc1-c1nnc(Nc2cccc(C(F)(F)F)c2)s1`, the Potency entry (with Furin (Homo sapiens); in experiment [1]; in experiment [2]) was “inactive” throughout.
For `O=C(Nc1ccc(C(=O)OCc2cc(=O)n3c4c(sc3n2)CCCC4)cc1)c1ccccc1`, the Potency with Furin (Homo sapiens) was 41.8 µM (active). The Potency result in experiment [1] and in experiment [2] was “inactive” in each case.
In the case of `O=C(COc1ccccc1F)Nc1ccc(C(=O)OCc2cc(=O)n3nc(C4CC4)sc3n2)cc1`, the Potency entry (with Furin (Homo sapiens); in experiment [1]; in experiment [2]) was “inactive” each time.
Consider `C[S+](=O)([O-])c1ccc(OCC2CN(Cc3ccccc3)C(=O)c3c(ccnc3-c3ccc(OCC(=O)O)cc3)O2)cc1` (configuration not stated), for which the Potency result in experiment [3] and in experiment [4] was “inactive” throughout.
For `COc1ccccc1C(=O)Nc1ccc(C(=O)OCc2cc(=O)n3c4c(sc3n2)CCCC4)cc1`, the Potency in the experiment with Furin (Homo sapiens) is 7.44 µM (active). Besides, the Potency entry in [5] and in experiment [2] was “inactive” throughout.
In the case of `CC(C)CN1CC(COc2ccc3ccccc3c2)Oc2ccnc(-c3ccc(OCC(=O)O)cc3)c2C1=O` (configuration not stated), the Potency entry (in the experiment with Furin (Homo sapiens); in experiment [2]) was “inactive” throughout. For the same compound, the Potency in experiment [6] is 355 µM (active); in [7], 39.8 µM (active).
In the case of `O=C(O)COc1ccc(-c2nccc3c2C(=O)N(Cc2cccc(C(F)(F)F)c2)CC(COc2ccccc2)O3)cc1` (configuration not stated), the Potency result (with Furin (Homo sapiens); in experiment [5]; in experiment [2]) was “inactive” in each case. For the same compound, the Potency in experiment [7] was 39.8 µM (active).
Regarding `CCCCCCc1cc2cc(-c3nnc(-c4cccc(Cl)c4)o3)c(=O)oc2cc1O`, the Potency result (with Furin (Homo sapiens); in experiment [9]) was “inactive” each time. Besides, the figures for the Potency in [8] and in [11] were 3.55 µM (active) and 7.57 µM (active), respectively. Moreover, the compound was classed as inactive in experiment [10] and in experiment [12].
Turning to `O=S(=O)(Nc1ccc(O)c(Sc2nc3ccccc3s2)c1)c1cc(Cl)ccc1Cl`, the Potency entry (with Furin (Homo sapiens); in experiment [2]) was “inactive” in each case. Besides, the values for the Potency in experiment [8], in [6] and in experiment [7] were 22.4 µM (active), 112 µM (active) and 44.7 µM (active), respectively.
Turning to `O=C(O)COc1ccc(-c2nccc3c2C(=O)N(Cc2cccc(C(F)(F)F)c2)CC(COc2ccc4cnccc4c2)O3)cc1` (configuration not stated), the Potency was 62.2 µM (active) with Furin (Homo sapiens) and 35.5 µM (active) in experiment [7].
Consider `Cc1ccc(-c2nnc(Nc3ccc(O)cc3)c3ccccc23)cc1S(=O)(=O)NC(C)(C)CO`, for which the Potency entry (with Furin (Homo sapiens); in experiment [2]) was “inactive” each time.

Source of the values: PubChem BioAssay (NCATS).
